Laboratory results from the supplement of paper PMC11732987, “Enantioselective OTUD7B fragment discovery through chemoproteomics screening and high-throughput optimisation” (Communications Chemistry, 2025).
A number with no mark means an inactive call.

Tests used:
Experiment in all cases: log2 ratio of Biotin-Ahx-Ub-VS probe labelling (fragment/DMSO); higher = less target engagement (more negative = stronger competition), active = hit call of the paper (q ≤ 0.05, log2 ratio ≤ -1)
Details in all cases: compound concentration: 200 uM; treatment time: 3 h
USP34 = USP34 (UniProt Q70CQ2)
In short: (§1)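 Each value is an average log2 ratio of fragment to vehicle, tested by unpaired t-test. The underlying Spectronaut label-free quantities were global-median-normalised, and only proteins with ≥2 unique peptides were included. Triplicate HEK293T lysate samples (495 µg) were exposed to fragment at 200 µM or vehicle for 3 h, then to Biotin-Ahx-Ub-VS at 0.5 µM final for 1 h, before NeutrAvidin enrichment of labelled DUBs, LysC and trypsin digestion, and diaPASEF LC-MS/MS.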

USP36 = target: T1, USP36 (UniProt Q9P275)
T1 sequence (whole entry): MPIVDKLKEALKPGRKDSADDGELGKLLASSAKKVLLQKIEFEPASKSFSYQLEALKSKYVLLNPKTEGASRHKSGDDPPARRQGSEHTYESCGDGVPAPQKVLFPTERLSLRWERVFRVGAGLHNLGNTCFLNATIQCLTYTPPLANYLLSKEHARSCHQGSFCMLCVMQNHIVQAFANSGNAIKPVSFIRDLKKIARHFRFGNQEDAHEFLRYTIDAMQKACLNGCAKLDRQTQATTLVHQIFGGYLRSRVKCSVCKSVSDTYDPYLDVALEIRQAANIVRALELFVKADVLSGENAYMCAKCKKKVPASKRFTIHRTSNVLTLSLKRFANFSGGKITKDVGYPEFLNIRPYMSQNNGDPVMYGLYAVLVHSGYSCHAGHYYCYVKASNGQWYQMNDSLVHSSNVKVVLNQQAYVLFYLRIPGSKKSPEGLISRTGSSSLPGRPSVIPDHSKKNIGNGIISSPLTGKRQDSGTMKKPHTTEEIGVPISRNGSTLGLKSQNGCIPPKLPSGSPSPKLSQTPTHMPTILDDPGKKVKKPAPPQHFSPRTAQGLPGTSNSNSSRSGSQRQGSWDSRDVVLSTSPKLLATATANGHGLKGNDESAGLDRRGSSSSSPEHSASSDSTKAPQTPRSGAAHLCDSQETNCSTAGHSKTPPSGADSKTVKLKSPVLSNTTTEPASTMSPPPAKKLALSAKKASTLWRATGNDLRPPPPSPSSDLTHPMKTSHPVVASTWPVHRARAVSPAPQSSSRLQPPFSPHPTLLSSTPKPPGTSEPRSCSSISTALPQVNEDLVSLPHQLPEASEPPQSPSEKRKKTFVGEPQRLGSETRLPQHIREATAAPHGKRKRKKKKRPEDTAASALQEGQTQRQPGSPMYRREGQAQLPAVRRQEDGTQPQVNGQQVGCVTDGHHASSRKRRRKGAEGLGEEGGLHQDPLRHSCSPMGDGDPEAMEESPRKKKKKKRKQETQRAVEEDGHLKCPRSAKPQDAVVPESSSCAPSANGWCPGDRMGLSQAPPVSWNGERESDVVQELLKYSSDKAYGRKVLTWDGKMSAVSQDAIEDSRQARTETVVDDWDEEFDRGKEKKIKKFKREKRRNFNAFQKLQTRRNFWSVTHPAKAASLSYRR
In short: as §1

USP38 = target: T2, USP38 (UniProt Q8NB14)
T2 sequence (whole entry): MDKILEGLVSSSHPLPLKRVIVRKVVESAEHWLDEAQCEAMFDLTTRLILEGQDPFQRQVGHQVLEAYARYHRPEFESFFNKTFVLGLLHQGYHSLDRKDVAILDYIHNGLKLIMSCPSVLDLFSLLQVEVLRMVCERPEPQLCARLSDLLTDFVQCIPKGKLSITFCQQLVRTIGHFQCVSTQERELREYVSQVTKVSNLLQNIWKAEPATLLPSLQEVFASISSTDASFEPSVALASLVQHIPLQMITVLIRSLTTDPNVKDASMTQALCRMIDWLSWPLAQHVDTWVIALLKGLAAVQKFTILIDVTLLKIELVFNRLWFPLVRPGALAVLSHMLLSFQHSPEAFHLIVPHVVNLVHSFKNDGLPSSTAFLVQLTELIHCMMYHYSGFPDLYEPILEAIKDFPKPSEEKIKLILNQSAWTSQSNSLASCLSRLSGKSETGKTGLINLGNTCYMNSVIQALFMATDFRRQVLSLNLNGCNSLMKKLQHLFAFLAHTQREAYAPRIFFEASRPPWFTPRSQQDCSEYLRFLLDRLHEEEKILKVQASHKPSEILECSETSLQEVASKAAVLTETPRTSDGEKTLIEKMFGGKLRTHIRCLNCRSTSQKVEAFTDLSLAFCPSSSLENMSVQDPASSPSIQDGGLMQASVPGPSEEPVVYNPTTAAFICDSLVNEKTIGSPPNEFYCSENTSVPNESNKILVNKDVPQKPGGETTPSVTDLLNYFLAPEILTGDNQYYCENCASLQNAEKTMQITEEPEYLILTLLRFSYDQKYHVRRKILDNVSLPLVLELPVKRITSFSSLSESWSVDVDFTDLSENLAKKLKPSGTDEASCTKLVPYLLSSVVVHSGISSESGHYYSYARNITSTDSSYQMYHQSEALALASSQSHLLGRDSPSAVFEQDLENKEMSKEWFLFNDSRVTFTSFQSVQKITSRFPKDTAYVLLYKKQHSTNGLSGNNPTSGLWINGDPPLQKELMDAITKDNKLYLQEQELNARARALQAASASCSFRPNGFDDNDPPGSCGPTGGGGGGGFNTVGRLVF
In short: as §1

USP39 = target: T3, USP39 (UniProt Q53GS9)
T3 sequence (whole entry): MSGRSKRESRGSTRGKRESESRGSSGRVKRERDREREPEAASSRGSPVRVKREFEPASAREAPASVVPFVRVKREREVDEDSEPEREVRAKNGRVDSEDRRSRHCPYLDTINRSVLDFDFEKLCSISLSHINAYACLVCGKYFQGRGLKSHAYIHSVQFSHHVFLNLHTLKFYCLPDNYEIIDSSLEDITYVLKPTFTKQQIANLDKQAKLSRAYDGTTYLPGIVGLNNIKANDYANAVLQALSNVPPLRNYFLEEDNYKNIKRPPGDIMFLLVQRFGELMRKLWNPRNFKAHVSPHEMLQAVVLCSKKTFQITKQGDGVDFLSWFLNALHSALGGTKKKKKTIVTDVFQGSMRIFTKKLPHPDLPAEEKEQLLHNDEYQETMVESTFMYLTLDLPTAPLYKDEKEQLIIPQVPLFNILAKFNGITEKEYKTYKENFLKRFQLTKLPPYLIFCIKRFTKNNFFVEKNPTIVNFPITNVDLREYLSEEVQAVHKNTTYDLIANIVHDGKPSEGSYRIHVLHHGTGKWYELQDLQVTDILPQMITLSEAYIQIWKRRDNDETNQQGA
In short: as §1

USP4 = target: T4, USP4 (UniProt Q13107)
T4 sequence (whole entry): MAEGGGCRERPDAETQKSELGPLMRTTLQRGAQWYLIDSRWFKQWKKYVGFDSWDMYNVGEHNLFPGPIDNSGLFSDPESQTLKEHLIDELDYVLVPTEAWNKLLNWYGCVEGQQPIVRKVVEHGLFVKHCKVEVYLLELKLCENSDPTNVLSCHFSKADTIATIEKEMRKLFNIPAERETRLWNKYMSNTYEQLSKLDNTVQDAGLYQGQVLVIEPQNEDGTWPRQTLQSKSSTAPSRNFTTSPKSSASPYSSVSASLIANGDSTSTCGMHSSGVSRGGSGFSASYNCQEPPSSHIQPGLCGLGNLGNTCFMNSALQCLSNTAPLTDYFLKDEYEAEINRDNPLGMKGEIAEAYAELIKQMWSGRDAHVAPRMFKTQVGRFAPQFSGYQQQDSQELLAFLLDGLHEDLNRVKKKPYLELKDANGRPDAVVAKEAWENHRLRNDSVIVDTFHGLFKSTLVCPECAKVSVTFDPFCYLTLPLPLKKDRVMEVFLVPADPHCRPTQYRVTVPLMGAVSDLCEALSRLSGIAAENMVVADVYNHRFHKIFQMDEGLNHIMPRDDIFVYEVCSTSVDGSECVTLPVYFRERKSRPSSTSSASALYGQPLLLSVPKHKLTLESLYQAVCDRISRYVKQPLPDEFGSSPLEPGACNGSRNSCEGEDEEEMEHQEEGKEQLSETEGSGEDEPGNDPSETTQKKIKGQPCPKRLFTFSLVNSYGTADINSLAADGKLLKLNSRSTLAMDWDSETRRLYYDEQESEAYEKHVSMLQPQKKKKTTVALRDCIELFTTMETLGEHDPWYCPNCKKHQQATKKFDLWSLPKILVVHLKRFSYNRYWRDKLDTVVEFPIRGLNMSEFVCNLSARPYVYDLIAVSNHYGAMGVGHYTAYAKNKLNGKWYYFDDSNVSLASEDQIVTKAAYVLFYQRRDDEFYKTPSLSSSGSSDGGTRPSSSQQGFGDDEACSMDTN
In short: as §1

USP34, sequence (Q70CQ2 whole entry, the tested form may be a part): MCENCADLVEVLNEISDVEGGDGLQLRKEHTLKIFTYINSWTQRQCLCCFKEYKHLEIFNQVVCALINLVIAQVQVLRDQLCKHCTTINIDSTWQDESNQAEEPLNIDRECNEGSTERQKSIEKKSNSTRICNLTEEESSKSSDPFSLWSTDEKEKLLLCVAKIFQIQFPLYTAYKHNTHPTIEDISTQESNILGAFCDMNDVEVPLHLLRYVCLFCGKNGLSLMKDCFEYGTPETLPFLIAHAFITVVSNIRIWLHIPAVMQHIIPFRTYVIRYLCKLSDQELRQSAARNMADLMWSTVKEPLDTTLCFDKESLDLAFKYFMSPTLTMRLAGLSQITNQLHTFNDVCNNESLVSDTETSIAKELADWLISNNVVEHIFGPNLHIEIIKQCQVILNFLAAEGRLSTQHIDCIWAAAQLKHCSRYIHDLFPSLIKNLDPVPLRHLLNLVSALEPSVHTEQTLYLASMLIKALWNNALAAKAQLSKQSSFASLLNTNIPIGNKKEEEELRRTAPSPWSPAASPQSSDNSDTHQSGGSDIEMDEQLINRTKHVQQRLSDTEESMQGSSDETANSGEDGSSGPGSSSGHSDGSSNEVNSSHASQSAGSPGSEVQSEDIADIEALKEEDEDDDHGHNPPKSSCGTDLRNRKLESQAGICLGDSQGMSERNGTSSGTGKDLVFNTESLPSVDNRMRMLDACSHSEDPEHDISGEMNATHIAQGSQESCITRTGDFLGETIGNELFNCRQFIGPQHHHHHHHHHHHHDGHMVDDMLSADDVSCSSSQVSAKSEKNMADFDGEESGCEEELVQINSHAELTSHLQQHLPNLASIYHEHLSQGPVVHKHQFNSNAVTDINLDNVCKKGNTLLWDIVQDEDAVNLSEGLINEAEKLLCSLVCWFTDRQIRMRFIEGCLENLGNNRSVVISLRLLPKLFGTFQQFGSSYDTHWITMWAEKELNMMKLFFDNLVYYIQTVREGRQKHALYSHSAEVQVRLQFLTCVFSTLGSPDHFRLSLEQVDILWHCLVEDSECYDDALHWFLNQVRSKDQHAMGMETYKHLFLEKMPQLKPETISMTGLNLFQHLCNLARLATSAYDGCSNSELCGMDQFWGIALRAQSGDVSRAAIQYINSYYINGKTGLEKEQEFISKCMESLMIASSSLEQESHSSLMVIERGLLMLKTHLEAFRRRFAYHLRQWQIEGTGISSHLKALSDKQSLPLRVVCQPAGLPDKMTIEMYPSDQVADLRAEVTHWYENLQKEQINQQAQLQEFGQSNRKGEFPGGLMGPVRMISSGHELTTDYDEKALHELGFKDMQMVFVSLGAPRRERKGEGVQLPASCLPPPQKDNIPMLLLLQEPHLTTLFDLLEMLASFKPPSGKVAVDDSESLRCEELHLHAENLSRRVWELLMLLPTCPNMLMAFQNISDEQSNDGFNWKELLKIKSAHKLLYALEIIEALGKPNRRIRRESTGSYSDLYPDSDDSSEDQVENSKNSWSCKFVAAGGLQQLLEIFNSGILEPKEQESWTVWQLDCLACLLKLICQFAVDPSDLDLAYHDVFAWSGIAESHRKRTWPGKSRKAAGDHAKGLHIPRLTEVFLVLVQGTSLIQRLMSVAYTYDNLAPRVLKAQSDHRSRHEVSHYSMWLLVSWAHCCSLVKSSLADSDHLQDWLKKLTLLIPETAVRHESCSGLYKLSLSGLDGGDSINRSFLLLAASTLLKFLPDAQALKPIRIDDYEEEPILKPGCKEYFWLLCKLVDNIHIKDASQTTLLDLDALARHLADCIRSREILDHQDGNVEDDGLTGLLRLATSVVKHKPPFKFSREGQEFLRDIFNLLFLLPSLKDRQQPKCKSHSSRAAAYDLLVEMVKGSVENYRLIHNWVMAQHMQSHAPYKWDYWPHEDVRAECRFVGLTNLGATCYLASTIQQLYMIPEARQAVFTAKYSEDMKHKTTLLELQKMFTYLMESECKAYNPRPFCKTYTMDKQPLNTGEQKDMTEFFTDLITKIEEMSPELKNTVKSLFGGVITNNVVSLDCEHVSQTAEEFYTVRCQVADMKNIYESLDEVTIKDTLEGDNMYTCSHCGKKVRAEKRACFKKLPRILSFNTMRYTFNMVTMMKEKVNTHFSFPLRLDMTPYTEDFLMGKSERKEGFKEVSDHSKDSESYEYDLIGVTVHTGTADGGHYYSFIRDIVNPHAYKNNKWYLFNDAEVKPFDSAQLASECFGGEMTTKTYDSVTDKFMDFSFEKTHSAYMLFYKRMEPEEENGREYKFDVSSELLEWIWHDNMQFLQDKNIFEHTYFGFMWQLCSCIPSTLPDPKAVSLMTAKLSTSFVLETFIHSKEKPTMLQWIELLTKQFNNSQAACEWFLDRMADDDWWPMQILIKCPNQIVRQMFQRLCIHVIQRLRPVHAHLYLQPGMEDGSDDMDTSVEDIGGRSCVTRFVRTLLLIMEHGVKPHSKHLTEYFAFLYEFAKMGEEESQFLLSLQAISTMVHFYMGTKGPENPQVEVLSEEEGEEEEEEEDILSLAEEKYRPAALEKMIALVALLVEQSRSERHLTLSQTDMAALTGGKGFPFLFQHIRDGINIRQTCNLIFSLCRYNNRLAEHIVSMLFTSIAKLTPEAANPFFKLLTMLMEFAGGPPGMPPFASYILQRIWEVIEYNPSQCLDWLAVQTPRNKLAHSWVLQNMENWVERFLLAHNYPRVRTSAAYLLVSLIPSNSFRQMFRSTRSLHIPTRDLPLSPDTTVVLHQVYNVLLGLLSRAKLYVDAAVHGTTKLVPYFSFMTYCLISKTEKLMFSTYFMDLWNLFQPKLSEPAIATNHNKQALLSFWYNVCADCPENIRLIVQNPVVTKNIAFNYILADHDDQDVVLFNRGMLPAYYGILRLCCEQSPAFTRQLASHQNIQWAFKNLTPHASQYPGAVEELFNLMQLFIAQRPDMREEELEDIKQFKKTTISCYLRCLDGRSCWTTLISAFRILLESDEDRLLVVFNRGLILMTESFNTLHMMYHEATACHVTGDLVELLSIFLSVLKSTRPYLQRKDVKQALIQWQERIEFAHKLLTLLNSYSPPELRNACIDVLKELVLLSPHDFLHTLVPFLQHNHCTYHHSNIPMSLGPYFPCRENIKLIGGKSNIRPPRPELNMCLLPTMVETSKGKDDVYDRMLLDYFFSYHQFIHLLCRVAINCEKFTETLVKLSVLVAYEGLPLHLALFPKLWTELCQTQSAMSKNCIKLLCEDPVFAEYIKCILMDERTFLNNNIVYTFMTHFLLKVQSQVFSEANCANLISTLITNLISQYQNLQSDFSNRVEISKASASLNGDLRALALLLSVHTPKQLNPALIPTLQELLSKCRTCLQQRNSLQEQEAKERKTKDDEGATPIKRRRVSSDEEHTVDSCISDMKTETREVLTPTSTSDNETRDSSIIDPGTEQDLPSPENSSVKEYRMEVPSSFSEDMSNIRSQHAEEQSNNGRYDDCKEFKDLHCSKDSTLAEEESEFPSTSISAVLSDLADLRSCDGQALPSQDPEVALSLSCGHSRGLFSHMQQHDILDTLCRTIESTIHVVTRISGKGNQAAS

## O=C(CCl)N1CCN(C(=O)N2CCCCC2)CC1
USP34
  log2 ratio of Biotin-Ahx-Ub-VS probe labelling: -0.512
USP36
  log2 ratio of Biotin-Ahx-Ub-VS probe labelling: -0.269
USP38
  log2 ratio of Biotin-Ahx-Ub-VS probe labelling: -1.04 (active)
USP39
  log2 ratio of Biotin-Ahx-Ub-VS probe labelling: -0.223
USP4
  log2 ratio of Biotin-Ahx-Ub-VS probe labelling: -1.05 (active)
